Experimental findings from publication PMC11006913 are described below.

Changes are numbered by the printed parent chain.

What all share (test): PBM; 200 nM protein, PBS
What all share (settings): dsDNA, one strand shown

The target of experiment [1] is T1, SIX6 (Homo sapiens, UniProt O95475 114-200, L167I).
T1 sequence: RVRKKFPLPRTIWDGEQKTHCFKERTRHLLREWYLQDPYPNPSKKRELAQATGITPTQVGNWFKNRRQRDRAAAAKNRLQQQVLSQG

Experiment [2] addresses T2, SIX6 (Homo sapiens, UniProt O95475 114-200, L143V).
T2 sequence: T1 sequence with L30V, I54L

For experiment [3], the target named is T3, SIX6 (Homo sapiens, UniProt O95475 114-200, H141N).
T3 sequence: T1 sequence with H28N, I54L

The target in experiment [4] is T4, SIX6 (Homo sapiens, UniProt O95475 114-200, T165P).
T4 sequence: T1 sequence with T52P, I54L

Experiment [5] has as its target T5, SIX6 (Homo sapiens, UniProt O95475 114-200, L167M).
T5 sequence: T1 sequence with I54M

Experiment [6] addresses T6, SIX6 (Homo sapiens, UniProt O95475 114-200, L143M).
T6 sequence: T1 sequence with L30M, I54L

For experiment [7], the target named is T7, SIX6 (Homo sapiens, UniProt O95475 114-200, L143I).
T7 sequence: T1 sequence with L30I, I54L

Experiment [8] concerns the target T8, SIX6 (Homo sapiens, UniProt O95475 114-200, T165G).
T8 sequence: T1 sequence with T52G, I54L

Experiment [9] addresses T9, SIX6 (Homo sapiens, UniProt O95475 114-200, T139Q).
T9 sequence: T1 sequence with T26Q, I54L

The target in experiment [10] is T10, SIX6 (Homo sapiens, UniProt O95475 114-200, T165A).
T10 sequence: T1 sequence with T52A, I54L

The target in experiment [11] is T11, SIX6 (Homo sapiens, UniProt O95475 114-200, L167V).
T11 sequence: T1 sequence with I54V

Experiment [12] deals with T12, SIX6 (Homo sapiens, UniProt O95475 114-200).
T12 sequence: T1 sequence with I54L

The target in experiment [13] is T13, SIX6 (Homo sapiens, UniProt O95475 114-200, T165I).
T13 sequence: T1 sequence with T52I, I54L

For GCTGTCCC, the binding signal with SIX6 [1] is 8.84 upbm affinity estimate (log intensity, higher = more binding, comparable within an allelic series); with SIX6 [2], 8.8 upbm affinity estimate (log intensity, higher = more binding, comparable within an allelic series); with SIX6 [3] it was 8.82 upbm affinity estimate (log intensity, higher = more binding, comparable within an allelic series); with SIX6 [4], 9.07 upbm affinity estimate (log intensity, higher = more binding, comparable within an allelic series); with SIX6 [5], 8.79 upbm affinity estimate (log intensity, higher = more binding, comparable within an allelic series); in the experiment with SIX6 [6] it was 8.89 upbm affinity estimate (log intensity, higher = more binding, comparable within an allelic series). Further, the binding signal is 8.88 upbm affinity estimate (log intensity, higher = more binding, comparable within an allelic series) with SIX6 [7]; 8.98 upbm affinity estimate (log intensity, higher = more binding, comparable within an allelic series) with SIX6 [8]; 9.06 upbm affinity estimate (log intensity, higher = more binding, comparable within an allelic series) with SIX6 [9]; 8.87 upbm affinity estimate (log intensity, higher = more binding, comparable within an allelic series) in the experiment with SIX6 [10]; 9.03 upbm affinity estimate (log intensity, higher = more binding, comparable within an allelic series) with SIX6 [11]; 8.86 upbm affinity estimate (log intensity, higher = more binding, comparable within an allelic series) in the experiment with SIX6 [12]. For the same sequence, in the experiment with SIX6 [13], the binding signal is 8.9 upbm affinity estimate (log intensity, higher = more binding, comparable within an allelic series).

On to GATATCCA, for which the binding signal was 11.1 upbm affinity estimate (log intensity, higher = more binding, comparable within an allelic series) with SIX6 [1]; 10.3 upbm affinity estimate (log intensity, higher = more binding, comparable within an allelic series) with SIX6 [2]; 11 upbm affinity estimate (log intensity, higher = more binding, comparable within an allelic series) in the experiment with SIX6 [3]; 9.81 upbm affinity estimate (log intensity, higher = more binding, comparable within an allelic series) with SIX6 [4]; 10.7 upbm affinity estimate (log intensity, higher = more binding, comparable within an allelic series) with SIX6 [5]; 10.9 upbm affinity estimate (log intensity, higher = more binding, comparable within an allelic series) with SIX6 [6]. Moreover, the binding signal with SIX6 [7] is 10.3 upbm affinity estimate (log intensity, higher = more binding, comparable within an allelic series); with SIX6 [8], 11.1 upbm affinity estimate (log intensity, higher = more binding, comparable within an allelic series); with SIX6 [9], 11 upbm affinity estimate (log intensity, higher = more binding, comparable within an allelic series); with SIX6 [10], 11 upbm affinity estimate (log intensity, higher = more binding, comparable within an allelic series); in the experiment with SIX6 [11] it was 10.9 upbm affinity estimate (log intensity, higher = more binding, comparable within an allelic series); with SIX6 [12], 10.9 upbm affinity estimate (log intensity, higher = more binding, comparable within an allelic series). Further, the binding signal with SIX6 [13] was 10.8 upbm affinity estimate (log intensity, higher = more binding, comparable within an allelic series).

For the sequence CTCGATAC, the binding signal was 10.6 upbm affinity estimate (log intensity, higher = more binding, comparable within an allelic series) in the experiment with SIX6 [1]; 10 upbm affinity estimate (log intensity, higher = more binding, comparable within an allelic series) with SIX6 [2]; 10.6 upbm affinity estimate (log intensity, higher = more binding, comparable within an allelic series) with SIX6 [3]; 9.7 upbm affinity estimate (log intensity, higher = more binding, comparable within an allelic series) in the experiment with SIX6 [4]; 10.2 upbm affinity estimate (log intensity, higher = more binding, comparable within an allelic series) in the experiment with SIX6 [5]; 10.6 upbm affinity estimate (log intensity, higher = more binding, comparable within an allelic series) with SIX6 [6]. In addition, the binding signal in the experiment with SIX6 [7] is 10.1 upbm affinity estimate (log intensity, higher = more binding, comparable within an allelic series); with SIX6 [8], 10.8 upbm affinity estimate (log intensity, higher = more binding, comparable within an allelic series); with SIX6 [9] it was 10.8 upbm affinity estimate (log intensity, higher = more binding, comparable within an allelic series); in the experiment with SIX6 [10], 10.6 upbm affinity estimate (log intensity, higher = more binding, comparable within an allelic series); with SIX6 [11], 10.4 upbm affinity estimate (log intensity, higher = more binding, comparable within an allelic series); in the experiment with SIX6 [12], 10.6 upbm affinity estimate (log intensity, higher = more binding, comparable within an allelic series). In the experiment with SIX6 [13], the binding signal is 10.5 upbm affinity estimate (log intensity, higher = more binding, comparable within an allelic series).

Take GCCTTCGC: the binding signal with SIX6 [1] is 8.84 upbm affinity estimate (log intensity, higher = more binding, comparable within an allelic series); with SIX6 [2], 9.04 upbm affinity estimate (log intensity, higher = more binding, comparable within an allelic series); with SIX6 [3] it was 8.95 upbm affinity estimate (log intensity, higher = more binding, comparable within an allelic series); in the experiment with SIX6 [4], 9.09 upbm affinity estimate (log intensity, higher = more binding, comparable within an allelic series); in the experiment with SIX6 [5], 8.82 upbm affinity estimate (log intensity, higher = more binding, comparable within an allelic series); with SIX6 [6], 9.06 upbm affinity estimate (log intensity, higher = more binding, comparable within an allelic series). The binding signal was 8.98 upbm affinity estimate (log intensity, higher = more binding, comparable within an allelic series) with SIX6 [7]; 8.83 upbm affinity estimate (log intensity, higher = more binding, comparable within an allelic series) with SIX6 [8]; 8.96 upbm affinity estimate (log intensity, higher = more binding, comparable within an allelic series) with SIX6 [9]; 8.83 upbm affinity estimate (log intensity, higher = more binding, comparable within an allelic series) with SIX6 [10]; 8.91 upbm affinity estimate (log intensity, higher = more binding, comparable within an allelic series) with SIX6 [11]; 8.85 upbm affinity estimate (log intensity, higher = more binding, comparable within an allelic series) in the experiment with SIX6 [12]. Besides, the binding signal with SIX6 [13] was 8.83 upbm affinity estimate (log intensity, higher = more binding, comparable within an allelic series).

As to AGGTGGGC, the binding signal with SIX6 [1] was 8.98 upbm affinity estimate (log intensity, higher = more binding, comparable within an allelic series); in the experiment with SIX6 [2], 8.85 upbm affinity estimate (log intensity, higher = more binding, comparable within an allelic series); with SIX6 [3], 8.88 upbm affinity estimate (log intensity, higher = more binding, comparable within an allelic series); in the experiment with SIX6 [4], 8.89 upbm affinity estimate (log intensity, higher = more binding, comparable within an allelic series); with SIX6 [5], 8.86 upbm affinity estimate (log intensity, higher = more binding, comparable within an allelic series); in the experiment with SIX6 [6], 8.93 upbm affinity estimate (log intensity, higher = more binding, comparable within an allelic series). Moreover, the binding signal with SIX6 [7] is 8.92 upbm affinity estimate (log intensity, higher = more binding, comparable within an allelic series); with SIX6 [8], 8.98 upbm affinity estimate (log intensity, higher = more binding, comparable within an allelic series); with SIX6 [9] it was 9.06 upbm affinity estimate (log intensity, higher = more binding, comparable within an allelic series); with SIX6 [10], 8.91 upbm affinity estimate (log intensity, higher = more binding, comparable within an allelic series); with SIX6 [11], 8.91 upbm affinity estimate (log intensity, higher = more binding, comparable within an allelic series); with SIX6 [12] it was 8.91 upbm affinity estimate (log intensity, higher = more binding, comparable within an allelic series). For the same sequence, the binding signal with SIX6 [13] was 8.94 upbm affinity estimate (log intensity, higher = more binding, comparable within an allelic series).
